From PMC4552634, “A New Set of Chemical Starting Points with Plasmodium falciparum Transmission-Blocking Potential for Antimalarial Drug Discovery” (PLoS ONE, 2015)
The whole screen tested about 13,000 compounds, of which about 3,200 (25%) showed an effect of 50% or more. The list shows a part of the results.

Each molecule was assayed on P. falciparum stage V gametocytes. Conditions: 48 h, 5 µM; inhibitor.
Design: BacTiter-Glo ATP luminescence viability of purified stage V gametocytes in 384-well plates, per cent inhibition versus DMSO

Compared with `CC1(C)N=C(N)N=C(N)N1OCc1cc2ccccc2cc1CON1C(N)=NC(N)=NC1(C)C` [TCMDC-131627], `CCc1nc(N)nc(N)c1-c1ccc(C(C)C)cc1` [TCMDC-137368] is lower in “% Inhibition” value: 15.22% for the first, 11.22% for the second.

Going from `O=C(/C=C/c1ccc(Cl)c(Cl)c1)NCCCCN1CCCN(C(=O)Nc2ccc(C(F)(F)F)cc2)CC1` [TCMDC-135930] to `O=C(/C=C/c1ccc(Cl)c(Cl)c1)NCCCCCN1CCN(C(=O)Nc2ccc(C(F)(F)F)cc2)CC1` [TCMDC-135734], the “% Inhibition” value falls from -28.77% to -55.55%.

First: CN(C(=O)Nc1ccc(C(F)(F)F)cc1)C1CCN(CCCCCNC(=O)/C=C/c2ccc(Cl)c(Cl)c2)CC1 [TCMDC-139524]
Second: CN(C(=O)Nc1ccc(F)cc1)C1CCN(CCCCCNC(=O)/C=C/c2ccc(Cl)c(Cl)c2)CC1 [TCMDC-139492]
The “% Inhibition” value of the first is higher: 54.85% for the first, -6.373% for the second.

Going from `O=C(/C=C/c1ccc(Cl)c(Cl)c1)NCCCCCN1CCCC(CCCNC(=O)Nc2ccc(C(F)(F)F)cc2)C1` (stereo not shown) [TCMDC-139517] to `O=C(/C=C/c1ccc(Cl)c(Cl)c1)NCCCCCN1CCCC(CNC(=O)Nc2ccc(C(F)(F)F)cc2)C1` (stereo not shown) [TCMDC-139521], the “% Inhibition” value rises from 56.6% to 91.99%.

Compared with `O=C(NCCCCN1CCN(CC=Cc2ccccc2)CC1)c1ccc(NC(=O)c2cc(Cl)cc(Cl)c2)cc1` [TCMDC-138216], `O=C(/C=C/c1ccc(Cl)c(Cl)c1)NCCCCCCN1CCN(C(=O)Nc2ccc(C(F)(F)F)cc2)CC1` [TCMDC-135824] is lower in “% Inhibition” value: -21.85% for the first, -51.85% for the second.

Going from `CCOC(=O)c1ccc(NC(=O)NCCCC2CCCN(CCCCCNC(=O)/C=C/c3ccc(Cl)c(Cl)c3)C2)cc1` (stereo not shown) [TCMDC-139516] to `CC(C)c1ccc(NC(=O)NCCCC2CCCN(CCCCCNC(=O)/C=C/c3ccc(Cl)c(Cl)c3)C2)cc1` (stereo not shown) [TCMDC-139515], the “% Inhibition” value falls from 55.81% to 38.89%.

Compared with `O=C(NCC1CCN(C/C=C/c2ccccc2)CC1)Nc1ccc(Oc2ccccc2)cc1` [TCMDC-139153], `O=C(/C=C/c1ccc(Cl)c(Cl)c1)NCCCCCN1CCCC(CNC(=O)Nc2ccc(Oc3ccccc3)cc2)C1` (stereo not shown) [TCMDC-139522] is lower in “% Inhibition” value: 95.36% for the first, 54.61% for the second.

Going from `O=C(NNC(=O)c1ccc(CN2CCC(c3nc4ccccc4[nH]3)CC2)cc1)Nc1ccc(Oc2ccccc2)cc1` [TCMDC-135310] to `O=C(NCc1cccc(Br)c1)c1ccc(CNC2CCN(Cc3ccccc3)CC2)cc1` [TCMDC-140788], the “% Inhibition” value rises from 0.2458% to 24.75%.

Compared with `Cn1cc(CCNc2ccnc(N3CCC(c4ncc[nH]4)CC3)n2)c2ccccc21` [TCMDC-135120], `CN1CCN(c2nc(NCCc3ccc(O)cc3)nc(NCc3ccccc3-c3ccc(C(F)(F)F)cc3)n2)CC1` [TCMDC-138322] is lower in “% Inhibition” value: 26.64% for the first, -8.259% for the second.

First: CCOC(=O)CCCc1cc(NC2CCN(C)CC2)nc(Nc2ccc(OC)cc2)n1 [TCMDC-134017]
Second: COc1cccc(CNC(=O)c2ccnc(-c3cccc(CN(C)C4CCN(C)CC4)c3)c2)c1 [TCMDC-134500]
The “% Inhibition” value of the first is lower: -45.24% for the first, 23.23% for the second.

Going from `Cc1ccc(NC(=O)c2ccc(NCCCN3CC(C)CC(C)C3)c([N+](=O)[O-])c2)cc1F` (stereo not shown) [TCMDC-125684] to `COc1ccc(CN2CCCN(Cc3cccc(C(=O)Nc4ccc(C)c(F)c4)c3)CC2)cc1` [TCMDC-135960], the “% Inhibition” value falls from -7.765% to -17.45%.

First: Cc1cnc(N)c(/C=C/c2cncc(C(=O)NCCc3ccc(Cl)cc3Cl)c2)c1 [TCMDC-134509]
Second: C=CCn1c(SCC(=O)Nc2cc(Cl)ccc2Cl)nc2sc(C)cc2c1=O [TCMDC-124996]
The “% Inhibition” value of the first is lower: -9.663% for the first, 8.476% for the second.

Going from `O=C(/C=C/c1ccc(Cl)c(Cl)c1)NCCCCCN1CCC(NC(=O)Nc2ccc(C(F)(F)F)cc2)C1` (stereo not shown) [TCMDC-139527] to `O=C(/C=C/c1ccc(Cl)c(Cl)c1)NCCCCCN1CCC(NC(=O)Nc2ccc(C(F)(F)F)cc2)CC1` [TCMDC-135723], the “% Inhibition” value rises from -24.61% to -19.76%.

Going from `CCCCCCCNC(=O)NCC1CCCN(CCCCCNC(=O)/C=C/c2ccc(Cl)c(Cl)c2)C1` (stereo not shown) [TCMDC-139518] to `CC(C)c1ccc(NC(=O)NCC2CCCN(CCCCCNC(=O)/C=C/c3ccc(Cl)c(Cl)c3)C2)cc1` (stereo not shown) [TCMDC-139519], the “% Inhibition” value rises from 11.83% to 58.09%.

Going from `O=C(/C=C/c1ccc(Cl)c(Cl)c1)NCCCCCN1CCC(NC(=O)Nc2ccc(Cl)c(C(F)(F)F)c2)CC1` [TCMDC-135730] to `O=C(/C=C/c1ccc(Cl)c(Cl)c1)NCCCCCN1CCC(CCCNC(=O)Nc2ccc(C(F)(F)F)cc2)CC1` [TCMDC-139514], the “% Inhibition” value rises from 1.176% to 102.3%.

Compared with `COc1cc2ncnc(Nc3ccc(OCc4ccccc4Br)c(OC)c3)c2cc1OC` [TCMDC-131915], `COc1cc(C(=O)NC2CCN(Cc3ccccc3)CC2)ccc1-c1nc2cc(Cl)c(C)cc2[nH]1` [TCMDC-140028] is lower in “% Inhibition” value: -3.642% for the first, -62.59% for the second.

Going from `O=S(=O)(NC1CCN(c2ccnc3ccccc23)C1)c1ccc(OC(F)(F)F)cc1` (stereo not shown) [TCMDC-133581] to `COc1ccc2nccc([C@@H](O)CN3CCC(NC(=O)C(c4cc5ccccc5o4)N4CCN(c5ccccc5OC)CC4)CC3)c2c1` (stereo partly shown) [TCMDC-140991], the “% Inhibition” value rises from 2.209% to 13.75%.

Going from `O=C(Cc1cccs1)NC(CCCN1CCC(Oc2cccc(Cl)c2)CC1)c1ccc(Cl)c(Cl)c1` (stereo not shown) [TCMDC-141902] to `CN(C(=O)/C=C/c1c(Cl)cccc1Cl)C1CCN(CCCCCNC(=O)/C=C/c2ccc(Cl)c(Cl)c2)CC1` [TCMDC-139995], the “% Inhibition” value rises from -47.46% to -22.04%.

Going from `CC1CN(S(=O)(=O)c2ccc(NC(=O)c3cc(-c4ccccc4O)n[nH]3)cc2)CC(C)O1` (stereo not shown) [TCMDC-125195] to `O=C(Nc1ccc(CN2CCN(S(=O)(=O)c3cccc(Cl)c3)CC2)cc1)c1cccs1` [TCMDC-136319], the “% Inhibition” value rises from 7.357% to 27.89%.

Compared with `CCCN(c1ccc(O)c(CN2CCCCC2)c1)c1ccc([N+](=O)[O-])cn1` [TCMDC-137486], `CN(CC(=O)N1CCN(S(=O)(=O)c2cccc(Cl)c2)CC1CN1CCCC1)c1ccc(Cl)c(Cl)c1` (stereo not shown) [TCMDC-136893] is higher in “% Inhibition” value: 15.96% for the first, 71.55% for the second.

Going from `CN(C)c1ccc(-c2ccc(C(=O)NC3CCN(Cc4ccc5c(c4)OCCO5)CC3)s2)cc1` [TCMDC-134339] to `O=C(NCc1cccc(Cl)c1)c1ccc(CNC2CCN(Cc3ccccc3)CC2)cc1` [TCMDC-140785], the “% Inhibition” value rises from -48.84% to 24.82%.

First: CCCN=CNc1cc(-c2csc(N=C(N)N)n2)cc([N+](=O)[O-])c1 [TCMDC-137246]
Second: O=C(NCc1ccc(Cl)c(Cl)c1)c1cccc(C2CCCN(Cc3ccc4nc[nH]c4c3)C2)c1 (stereo not shown) [TCMDC-133067]
The “% Inhibition” value of the first is lower: -47.16% for the first, -29.33% for the second.

Compared with `O=C(NC1CCC(N2CCC(O)(c3ccc(F)cc3)CC2)CC1)c1cc2ccccc2[nH]1` (stereo not shown) [TCMDC-132887], `O=C(NC1CCC(N2CCC3(CC2)C(=O)NCN3c2ccccc2)CC1)c1cc2ccccc2[nH]1` (stereo not shown) [TCMDC-132886] is higher in “% Inhibition” value: 9.268% for the first, 76.36% for the second.

First: O=C(NC1CCC(N2CCN(c3cccc(C(F)(F)F)c3)CC2)CC1)c1cc2ccccc2[nH]1 (stereo not shown) [TCMDC-132885]
Second: CC(Cc1ccc(OCCN2CCN(c3ccc(Cl)cc3)CC2)cc1)NCC(O)c1cccc(C(F)(F)F)c1 (stereo not shown) [TCMDC-131530]
The “% Inhibition” value of the first is higher: 32.36% for the first, 29.05% for the second.

First: CC1CCN(Cc2cccc(C(=O)NCc3ccc(F)c(-c4cccc(CN5CCN[C@@H](C)C5)c4)c3)c2)CC1 [TCMDC-136206]
Second: C[C@H]1CN(Cc2cccc(-c3cc(CNC(=O)c4cccc(CN5CCN(CCOc6ccccc6)CC5)c4)ccc3F)c2)CCN1 [TCMDC-136210]
The “% Inhibition” value of the first is lower: 100.7% for the first, 110.3% for the second.

Compared with `C[C@H]1CN(Cc2cccc(-c3cc(CNC(=O)c4cccc(CC5CCN(C)CC5)c4)ccc3F)c2)CCN1C` [TCMDC-136349], `C[C@H]1CN(Cc2cccc(-c3cc(CNC(=O)c4cccc(CN5CCN(C/C=C/c6ccccc6)CC5)c4)ccc3F)c2)CCN1` [TCMDC-136208] is higher in “% Inhibition” value: 103.8% for the first, 114.8% for the second.

Compared with `O=C(NCc1ccc(Cl)c(Cl)c1)c1ccc(C2CCCN(Cc3ccc4nc[nH]c4c3)C2)cc1` (stereo not shown) [TCMDC-133068], `C[C@H]1CN(Cc2cccc(-c3cc(CNC(=O)c4cccc(C(=O)c5ccc(Cl)c(Cl)c5)c4)ccc3F)c2)CCN1` [TCMDC-136245] is higher in “% Inhibition” value: 0.7535% for the first, 103.5% for the second.

First: CN1CCCN(Cc2cccc(-c3ccc(CNC(=O)c4cccc(Cl)c4)c(F)c3)c2)CC1 [TCMDC-133370]
Second: O=C(NCc1ccc(Cl)cc1)c1ccc(CN2CCCN(Cc3cccc(O)c3)CC2)cc1 [TCMDC-136442]
The “% Inhibition” value of the first is higher: 8.787% for the first, 2.881% for the second.

Compared with `COc1cccc(CNC(=O)[C@@H]2CN(C(=O)c3ccccc3)CCN2)c1` [TCMDC-141267], `COc1ccc(C(=O)N2CCC(C(=O)NC(C)c3ccc(-n4ccnc4)cc3)CC2)c2ccccc12` (stereo not shown) [TCMDC-124603] is lower in “% Inhibition” value: -8.525% for the first, -15.82% for the second.

First: CC1(C)[C@H]2CC[C@@H](CNc3nc(NCCc4cnc[nH]4)nc(Nc4ccc5c(c4)OCO5)n3)[C@@H]1C2 [TCMDC-139738]
Second: CC(C)(C)c1ccc(NC(=O)c2cccc(CN3CCCN(Cc4ccc(F)cc4)CC3)c2)cc1 [TCMDC-135985]
The “% Inhibition” value of the first is higher: -17.51% for the first, -30.03% for the second.

In the case of `Cn1c(N)c(C(=O)CSc2ncc(-c3ccc(F)cc3)n2Cc2ccccc2)c(=O)n(C)c1=O` [TCMDC-125101], the “% Inhibition” value is reported as 12.63%.
